Source: PubChem BioAssay
VP16 counter = inhibits Gal4-VP16 luciferase reporter, ROR gamma counter-screen | Drosophila S2 Gal4-VP16 UAS-luciferase, luminescence, 20 h | Potency, µM (highest dose often 53.6 µM), inactives show at the highest dose activity, negative = inhibition, usual class: inhibitors | hit rate 3.5% among 310,000;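 also: Gal4-VP16 expression switched on by copper sulfate through the metallothionein promoter; potency is read from the fitted curve at half-maximal effect; nearly all actives have a fitted effect of over 50% in size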
TDP1 cell CPT = growth inhibition of DT40 Tdp1-/-;hTDP1 cells with camptothecin (screen for TDP1 inhibitors) | chicken DT40 Tdp1-/-;hTDP1 cells + 20 nM CPT, ATP luminescence, 48 h | Potency, µM (top dose mostly 46.2 µM), inactives show at the highest dose activity change, negative = growth inhibition, most hits filed as inhibitors | hit rate 12% among 420,000 | AID 686979; also: potency is read from the fitted curve at half-maximal effect; nearly all actives have a fitted effect of over 55% in size
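Chicken DT40 Tdp1-/- cells stably complemented with human TDP1 were seeded at 400 cells/well in medium containing 20 nM camptothecin, exposed to pin-transferred compounds, and grown at 37 °C for at least 48 hr. Viability was read as ATP luminescence.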
RORgamma inh = blocks mouse ROR gamma transcriptional activity. Drosophila S2 Gal4-RORgamma UAS-luciferase reporter, 20 h. AID 2551. hit rate 5.4% among 310,000. Potency, µM (doses to about 53.6 µM), for inactives: top-dose activity change, negative = inhibition, hits mostly inhibitors; also: potency is read from the fitted curve at half-maximal effect; nearly all actives have a fitted effect of over 60% in size
Target sequence (P51450 whole entry, looked up, the tested form may be a part): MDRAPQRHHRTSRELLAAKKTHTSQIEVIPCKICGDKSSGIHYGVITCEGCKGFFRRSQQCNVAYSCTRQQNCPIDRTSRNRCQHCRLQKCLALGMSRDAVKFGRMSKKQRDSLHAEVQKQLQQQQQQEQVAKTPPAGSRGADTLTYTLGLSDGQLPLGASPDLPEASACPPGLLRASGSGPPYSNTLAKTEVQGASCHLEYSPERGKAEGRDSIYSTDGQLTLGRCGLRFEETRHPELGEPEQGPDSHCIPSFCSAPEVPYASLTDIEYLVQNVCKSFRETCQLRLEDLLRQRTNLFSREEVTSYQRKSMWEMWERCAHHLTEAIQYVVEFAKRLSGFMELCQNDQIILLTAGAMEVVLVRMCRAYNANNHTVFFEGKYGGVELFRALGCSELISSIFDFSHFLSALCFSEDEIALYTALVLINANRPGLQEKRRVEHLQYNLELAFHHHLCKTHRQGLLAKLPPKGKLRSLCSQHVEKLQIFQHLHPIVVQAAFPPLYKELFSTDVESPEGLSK
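Stable Schneider cell line, Gal4 DNA-binding domain fused to ROR gamma, UAS-luciferase. Cmpd 1 hr RT → CuSO4 700 uM final → 20 hr RT → luciferase reagent 10 min → luminescence.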
LDHA inh = blocks human lactate dehydrogenase A; P00338; purified LDHA, NADH/diaphorase-resazurin fluorescence; stronger effect = lower value; activity change, % (values are at about 110 or 230 µM); hit rate 0.15% among 480,000; AID 1347041; in the data active = activity change below about -30%; inconclusive = mostly about -25% to -30%;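 also: plate controls were DMSO wells for no effect and wells without enzyme for full effect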
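Enzyme activity of human lactate dehydrogenase 5 (2 nM; 0.06 mM NADH, 0.2 mM pyruvate, 5 min, RT) is measured via a resazurin/diaphorase fluorescence readout of residual NADH.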
IL1B secr inh = inhibitors of inflammasome signaling (IL-1 beta secretion). activity change, % at 57.5 µM. THP-1 LPS/ATP IL-1B secretion, AlphaLISA, 16 h; stronger effect = lower value. hit rate 4.7% among 360,000; in the data active = activity change below about -50%; inconclusive = mostly about -30% to -49%
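THP-1 cells pretreated 1 hr with compounds (up to 57.5 uM final), then stimulated with LPS (250 ng/mL final) plus ATP (1.25 mM final); secreted IL-1B measured by AlphaLISA after 16 hr, decreased signal indicating inhibition.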
TDP1 cell noCPT = qHTS for Inhibitors of human tyrosyl-DNA phosphodiesterase 1 (TDP1): qHTS in cells in absence of CPT. DT40 Tdp1-/- hTDP1 cells, no CPT, ATP luminescence, 48 h. Potency, µM (titrated, usually from 46.2 µM), inactives show at the top dose activity change, negative = growth inhibition, hits mostly inhibitors. hit rate 15% among 420,000. AID 686978, 2013; also: potency is read from the fitted curve at half-maximal effect; nearly all actives have a fitted effect of over 55% in size
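DT40 Tdp1-/-;hTDP1 cells, no CPT (DMSO vehicle only), 400 cells/well; compounds pin-transferred; ≥48 hr, 37 °C; CellTiter-Glo 30 min RT dark, luminescence read.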
An asterisk follows results filed as active; ? = inconclusive; . = no result given; [ ] = remark or other dose. Rows were chosen to be rich in hits. Some 18% of all compounds tested hit in one or more screens of this group. Unless noted, calls follow the shape of the dose curve; as a rule, active = well fitted curve in the direction sought with a large enough effect; inconclusive = small, poorly fitted or top-dose-only effect, or another doubt; inactive = no such curve, though single readings can be large; an effect the other way counts as inactive or inconclusive. Unless noted, % is scaled to controls: 0 for no effect and ±100 for the full control effect.

SMILES	VP16 counter	TDP1 cell CPT	RORgamma inh	LDHA inh	IL1B secr inh	TDP1 cell noCPT
CCN1CCN(c2c(S(=O)(=O)c3ccccc3)cnc3ccc(Cl)cc23)CC1	.	-21%	.	3	.	?
COCCCNC(=S)N/N=C/c1ccc(O)cc1	-11%	-3%	13µM*	-7	-25	-20%
O=C(CSc1nc(C2CC2)nc2ccccc12)N1CCc2ccccc2C1	-8%	.	-17%	.	.	.
C=C(C)C1Cc2c(C)nn(-c3cccc4cccnc34)c2C1 (stereo unspecified)	-27%	?	14µM*	-5	67	?
O=C(COC(=O)c1cc(=O)c2ccccc2o1)NC1CC1	.	.	.	11	.	.
Cc1nc(NCCc2ccccc2)c2nnn(Cc3ccccc3)c2n1	-15%	-6%	-19%	-11	-9	?
NNC(=O)c1cc(Cl)ccc1Cl	-87%	0%	11µM*	-6	1	9%
O=C(Cc1cccc(NC(=O)C2CCCN(C(=O)c3ccccc3)C2)c1)Nc1ccc(C(=O)N2CCCCC2)cc1 (stereo unspecified)	.	6%	.	-4	-5	-15%
O=C(CCOc1ccccc1)Nc1ccccc1	0%	21%	0%	2	23	7%
O=C(O)/C=C/c1ccc(Br)o1	.	.	.	1	.	.
COc1cccc(NC(=O)CCCn2c(=O)c3cccn3c3cccnc32)c1	.	?	.	-9	.	21µM*
N#CC1(C(N)=O)C(c2cccs2)CC(=O)CC1c1cccs1 (stereo unspecified)	.	.	.	8	.	.
CCOC(=O)c1cc(-c2ccccc2)sc1NC(=O)C(C)N1C(=O)NC(C)(c2ccc(Cl)cc2)C1=O (stereo unspecified)	10%	1%	15%	-5	-53*	-15%
Cc1ccc(Cn2c(CCCOc3ccc(Cl)cc3Cl)n[nH]c2=S)cc1	.	.	.	9	.	.
CCN(CC)C(=S)SCC(=O)NC(=O)c1ccc[nH]1	.	.	.	4	.	.
CCOC(=O)C1(CCOc2ccccc2)CCN(Cc2ccc3c(c2)OCCO3)CC1	-4%	?	1%	0	-88*	?
CCOCCCNc1ncnc2c1[nH]c1ccccc12	?	10µM*	15%	-9	0	16µM*
COCC(C)NC(=O)c1ccc2c(c1)NC(=O)CCS2 (stereo unspecified)	.	.	.	1	.	.
Cc1ccc(C(=O)Nc2nnc(S(=O)(=O)N3CCCc4ccccc43)s2)cc1	.	-11%	.	0	.	15%
O=C(CSc1nnnn1-c1ccc(O)cc1)NC(Cc1ccccc1)c1ccccc1 (stereo unspecified)	.	.	.	5	.	.
CCc1nc(NCC2CCCO2)c(C#N)c2c1COC(C)(C)C2 (stereo unspecified)	-1%	?	?	-5	-17	-10%
COc1ccc(-c2cnc3c(NC=O)cc(-c4ccccc4OC)cn23)cc1OC	.	0.029µM*	.	3	32	0.0073µM*
N#Cc1nc(-c2ccc(Cl)cc2)oc1NCc1ccccc1Cl	.	.	.	17	.	.
N/C(=N\OC(=O)N1CCOCC1)c1ccc(Br)cc1	-1%	21µM*	-6%	2	-21	?
O=C(N/N=C/c1cccs1)c1cc(-c2cccc3ccccc23)n[nH]1	5µM*	?	5µM*	-2	-52*	?
SMILES	VP16 counter	TDP1 cell CPT	RORgamma inh	LDHA inh	IL1B secr inh	TDP1 cell noCPT
CCOC(=O)N1CCN(C(=O)c2oc3ccc(S(=O)(=O)N4CCCCC4)cc3c2C)CC1	-15%	?	?	-4	16	?
CCOc1cc(CNC2CCCC2)c(Cl)cc1OCC(=O)Nc1ccccc1	4%	18µM*	5%	-4	-26	18µM*
COc1cc(/C=C/C(=O)Nc2ccc(N3CCCCC3)c(S(=O)(=O)Nc3ccccc3Cl)c2)cc(OC)c1OC	-5%	?	12%	-12	17	2.6µM*
CCOc1ccccc1N=NC1C(=O)N(C(N)=S)N=C1C (stereo unspecified)	1µM*	16µM*	0.71µM*	0	41	3.7µM*
COC(=O)C1=C(C)Nc2nc3ccccc3n2C1c1ccc(O)c(OC)c1 (stereo unspecified)	.	.	.	18	.	.
COc1cccc(NC(=S)NN2CCN(C)CC2)c1	-14%	29µM*	-18%	-3	21	0%
Fc1cccc(Nc2nc(NCc3ccco3)nc3c2cnn3-c2ccccc2)c1	.	.	.	10	.	.
CC(=O)c1ccccc1OCCOCCOCCOc1ccccc1C(C)=O	3%	18µM*	18%	-3	-16	?
COc1ccc(N(CC(=O)NCCSC2CCCCC2)S(=O)(=O)c2ccccc2)c(OC)c1	3%	.	3%	.	.	.
Cc1ccc2[nH]c(C(=O)N/N=C/c3ccc([N+](=O)[O-])cc3)c(C)c2c1	-3%	3.7µM*	-12%	-10	-10	4.1µM*
COc1cc2[nH]c(C(=O)NCc3ccccc3)cc2c(OC)c1OC	-2%	-3%	-11%	-2	-65*	?
